Our source for the inhibition values is PubChem BioAssay.

The source made the active and inactive calls.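 How the source made its calls: active means inhibition above the hit cutoff set in the earlier primary screen (cut at about 27% in these data); inactive means the rest.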

The target of the assay is Protein phosphatase methylesterase 1 (Homo sapiens) (UniProt Q9Y570). In words: human PME-1 methylesterase inhibition confirmation – biochemical, fluorescence polarization, FP-Rh probe, triplicate (AID 2171).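 Further: 0% = enzyme with DMSO and 100% = wells lacking PME-1.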 The conditions noted are these: recombinant PME-1, FP-Rh probe fluorescence polarization; at 5.9 µM; stronger effect = higher value.
Protein phosphatase methylesterase 1 (Homo sapiens), sequence (Q9Y570 whole entry, looked up): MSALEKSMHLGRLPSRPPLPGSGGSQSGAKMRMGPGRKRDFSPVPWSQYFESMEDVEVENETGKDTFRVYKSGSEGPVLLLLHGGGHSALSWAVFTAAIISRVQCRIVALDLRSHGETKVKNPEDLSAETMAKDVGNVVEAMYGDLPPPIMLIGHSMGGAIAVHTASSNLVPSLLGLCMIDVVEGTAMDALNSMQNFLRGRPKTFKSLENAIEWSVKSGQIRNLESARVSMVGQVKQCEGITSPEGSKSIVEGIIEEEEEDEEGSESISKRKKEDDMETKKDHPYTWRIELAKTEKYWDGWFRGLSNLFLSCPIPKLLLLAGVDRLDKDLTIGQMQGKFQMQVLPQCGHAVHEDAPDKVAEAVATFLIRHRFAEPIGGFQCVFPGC
In the case of `O=C(COC(=O)c1cccc2c1C(=O)c1ccccc1C2=O)NC1CCCCC1`, the inhibition is 56.5% (active). For the compound `O=C(O)c1ccc(-c2ccc(/C=N/Nc3ccc([N+](=O)[O-])cc3)o2)cc1`, the inhibition is 33.5% (active). The figure for `O=C1C(CSCc2ccccc2)NC(=S)N1c1ccccc1` (stereo not given) is 5.6% (inactive); for `Cn1c(=O)c(Nc2ccc(O)cc2)c2c3c(cccc31)C(=O)c1ccccc1-2` it is 36% (active); for `O=C(NNc1nc2c(F)cccc2s1)c1cc(=O)c2ccccc2o1` it is 58.6% (active). The figure for `COc1ccc(/C=N/Nc2snc(SC)c2C#N)cc1OC` is 24.9% (inactive); for `CC1=NN(c2ccccc2)C(=O)/C1=C/c1c(O)n(-c2ccc(F)cc2)[nH]c1=O` it is 52.1% (active); for `Cc1cccc(NC(=O)COC(=O)c2cccc3c2C(=O)c2ccccc2C3=O)c1C` it is 37.5% (active).

`COc1ccc(NC(=S)Nc2ccc3nsnc3c2)cc1`: the inhibition was 24.3% (inactive). The figure for `CCN(c1ccccc1)S(=O)(=O)c1ccc(OC)c(NC(=O)CNCCc2ccccc2)c1` is 19.9% (inactive). With `CCCOc1ccc([C@@H]2C3CN(C(=O)OCC)CC=C3C(C#N)=C(N)C2(C#N)C#N)cc1OC` (stereo not given in full) the figure was 53.6% (active); with `CCOc1ccc(/C=C2\SC(=S)N(C(C(=O)O)c3ccccc3)C2=O)cc1OC` (stereo not given), 43.8% (active); with `Nc1n[nH]c(C2CC2)c1N=Nc1ccc(Cl)c(Cl)c1`, 20.6% (inactive). The figure for `Cc1cc2nc3c(=O)n(CCc4ccccc4)c(=O)[nH]c3nc2cc1N` is 44.2% (active). `COc1ccc(S(=O)(=O)N(C)C)cc1NC(=O)Cc1c[nH]c2ccccc12`: the inhibition was 85% (active).

On to `O=C(c1ccccc1F)N1CCN(Cc2nc3sc4c(c3c(=O)[nH]2)CCCC4)CC1`, for which the inhibition is 19.9% (inactive). With `COc1ccc(NC(=S)NNc2ccc(S(=O)(=O)Nc3ccccc3C(=O)O)cc2[N+](=O)[O-])cc1` the figure was 44.9% (active). The figure for `N#CCCN(CCC#N)C(=O)C1c2ccccc2Oc2ccccc21` is -4.23% (inactive). Regarding `Cc1ccc(NC(=O)CS(=O)CC(=O)Nc2ccccc2-c2ccc(C)o2)cc1` (stereo not given), the inhibition was 2.84% (inactive). For `O=C1C2=C(Nc3ccccc3SC2c2ccco2)c2ccccc21` (stereo not given), the inhibition is 5.92% (inactive). As for `c1ccc(-c2ccc(C3CCCN3)cc2)cc1` (stereo not given), the inhibition is 0.67% (inactive). Regarding `COc1ccc(N=Nc2nc3cc(Br)c(Br)cc3n2C)c(OC)c1`, the inhibition was 50.6% (active). In the case of `Cc1c(O)ccc(/C=N/Nc2nc(-c3cccnc3)nc3ccccc23)c1O`, the inhibition was 48.8% (active). Turning to `Cc1ccc(C(=O)O)cc1N1C(=O)c2cccc3c([N+](=O)[O-])ccc(c23)C1=O`, the inhibition was 38.7% (active). The figure for `N#C/C(=C(\O)c1cc(Cl)sc1Cl)c1nc2ccccc2[nH]1` is 21.8% (inactive). With `COC(=O)N1C(=O)[C@](c2ccccc2)(C2CCCCC2)N1C(=O)OC` the figure was 76.6% (active); with `CCN(CC)C(=O)C1c2ccccc2Oc2ccccc21`, 7.22% (inactive); with `O=C(N/N=C/c1c(Cl)[nH]c2ccccc12)c1ccc2c(c1)OCCO2`, 20.6% (inactive). With `Cc1c(C(=O)N/N=C/c2ccc(O)c(Br)c2)sc(N)c1C#N` the figure was 49.7% (active); with `CC(C)Oc1ccc(CCC(=O)N/N=C/c2ccc3c(c2)OCO3)cc1`, 4.01% (inactive); with `CCOc1ccc(N=C/C=C/c2ccccc2)c(O)c1`, 9.57% (inactive). With `CCCn1c(CCC(=O)Nc2ccccc2Cc2ccccc2)nc2cc(S(=O)(=O)N3CCOCC3)ccc21`, the inhibition is 45.4% (active). As for `CC1Oc2ccccc2C=C1/C=N/Nc1ccc(C(=O)O)cc1` (stereo not given), the inhibition was 34.8% (active). `COc1cc2c(cc1NC(=O)Nc1ccccc1)oc1ccccc12`: the inhibition was -9.58% (inactive).

Consider `CCCCN(CCCC)CCNC(=O)c1cn(CC)c2ccc(S(=O)(=O)N(C)C3CCCCC3)cc2c1=O`, for which the inhibition was 85% (active). Take `CCN(CC)C(=O)CSc1nc2c(sc(=S)n2-c2ccccc2)c(=O)n1Cc1ccco1`: the inhibition was 78.6% (active).

As for `N#Cc1c(N)nc2c3c(sc(=N)c2c1N)NC(=O)CC3c1ccccc1` (stereo not given), the inhibition was 29% (active). With `Brc1ccc(/C=N/Nc2nc3ccccc3o2)cc1` the figure was 22.2% (inactive). With `COc1ccc(CCn2c(N)c(C#N)c3nc4ccccc4nc32)cc1OC` the figure was 25.9% (inactive). With `C/C(=N/Nc1ccnc2cc(Cl)ccc12)c1ccc(N)cc1` the figure was 26% (inactive).
